Reference: PubChem BioAssay (EPA / NIEHS)
Results filed as inconclusive are left out. Calls of active or inactive are those of the source. How the source made its calls: active means hit-call score of the fitted dose curve at least 0.9, where 1 is the maximum; inconclusive means response in the unintended direction; inactive means score below 0.9.

What follows are compounds tested on glucuronosyltransferase (UGT1A1), UGT1A1 (gene 54658) (assay: CLD_UGT1A1_6hr: CellzDirect (CLD) Gene Expression Assay for glucuronosyltransferase (UGT1A1) at 6 hours (AID 2283672)).
Method: CLD_6hr is a cell-based, multiplexed-readout assay that uses hepatocyte, a human liver primary cell, with measurements taken at 6 hours after chemical dosing in a 96-well plate.CLD_UGT1A1_6hr is one of 16 assay component(s) measured or calculated from the CLD_6hr assay. It is designed to make measurements of mRNA induction, a form of inducible reporter, as detected with chemiluminescence signals by Quantitative Nuclease Protection Assay (qNPA) technology.Data from the assay component CLD_UGT1A1_6hr was analyzed at the endpoint, CLD_UGT1A1_6hr, in the positive analysis fitting direction relative to DMSO as the negative control and baseline of activity. Using a type of inducible reporter, gain-of-signal activity can be used to understand changes in the reporter gene as they relate to the gene UGT1A1. Furthermore, this assay endpoint can be referred to as a primary readout. To generalize the intended target to other relatable targets, this assay endpoint is annotated to the transferase intended target family, where subfamily is glucuronosyltransferase.
Human hepatocyte cultures were treated daily for two consecutive days with fresh dosing solutions containing appropriate concentrations of the 320 ToxCast chemicals (chemical identities were blinded to CellzDirect and other ToxCast collaborators), vehicle control (0.2% DMSO), and positive control inducers as summarized in Table 1. Due to the large number of treatment groups and chemicals examined, the ToxCast chemicals were divided into two groups (spanning two independent cultures of hepatocytes from separate donor preparations (Hu778: ToxCast plates 1 and 2; Hu776: ToxCast plates 3 and 4). Each preparation of human hepatocyte cultures was treated with respective vehicle control, medium only control, set of six positive controls/reference chemicals for the five hepatic receptor pathways, and a subset of eight of the ToxCast chemicals (indoxacarb, pyrithiobac-sodium, norflurazon, cyhalofop-butyl, methomyl, thiram, acetochlor, and propiconazole). These replicate data, coupled with internal replicates designed within the blinded ToxCast chemical library, provided additional data to evaluate interindividual differences between hepatocyte preparations and their potential impact on chemical profiles.Cell morphology and integrity were evaluated using phase-contrast microscopy as an indicator of hepatocyte cell health (Tyson & Green, 1987). Cultures for each treatment group (i.e., media, vehicle [0.2% DMSO], positive control inducers [multiple concentrations], and the ToxCast chemicals [multiple concentrations]) were observed and cell morphology was assessed relative to vehicle control cultures at each harvest time point (0, 6, 24, or 48 h). […] Images were evaluated at the conclusion of the study to assess changes in cell integrity and account for the effects of chemical exposure on uncharacteristic changes in concentration-dependent gene expression profiles. The results from these determinations of apparent cytotoxicity were annotated (yes/no) alongside the corresponding qNPA data for reference.At the conclusion of each treatment period, hepatocyte cultures (96-well) were washed with 1 volume of HBSS, lysed by addition of 25 ul ArrayPlate lysis buffer (HTG, Tucson, AZ), and 70 ul/well of Denaturation Oil, denatured by incubation at 95C for 10 min, and frozen at approximately -70C until analysis by nuclease protection assay (qNPA) (Roberts et al., 2007). For qNPA analysis, cell lysates were thawed at 50C for approximately 30 min, qNPA probes were added, and samples were incubated at 95C for 10 min to begin the detection process by denaturing the target RNA, dissociating the duplexes and secondary structure hybridization. At the conclusion of the hybridization period, S1 nuclease reagent was added to each sample to digest all nonprotected nucleotides at 50C for 60-90 min. […]

**Q.** `CNC(=O)/C=C(\C)OP(=O)(OC)OC` was tested. Which outcome did it give?
**A.** Its outcome is “inactive”.

**Q.** For `O=C(O)CCCOc1ccc(Cl)cc1Cl`, which outcome is on record?
**A.** Its outcome is “inactive”.

**Q.** For `CCc1ccc(C(=O)NN(C(=O)c2cc(C)cc(C)c2)C(C)(C)C)cc1`, which outcome is on record?
**A.** Its outcome is “inactive”.

**Q.** Which outcome does the source give for `CC(C)OC(=O)Nc1cccc(Cl)c1` here?
**A.** Its outcome is “inactive”.

**Q.** For `COC(=O)c1ccccc1CS(=O)(=O)NC(=O)Nc1nc(OC)cc(OC)n1`, which outcome is on record?
**A.** Its outcome is “inactive”.

**Q.** `CNC(=O)Oc1ccccc1OC(C)C` was tested. Which outcome did it give?
**A.** Its outcome is “inactive”.

**Q.** With `COP(=O)(OC)OC=C(Cl)Cl` as the compound, how does the outcome read?
**A.** Its outcome is “inactive”.

**Q.** With `CC(C)(C)C(O)/C(=C\c1ccc(Cl)cc1Cl)n1cncn1` (stereo not given) as the compound, how does the outcome read?
**A.** Its outcome is “inactive”.

**Q.** How did the outcome turn out when `COP(=S)(OC)Oc1ccc(SC)c(C)c1` was run?
**A.** The outcome was “inactive”.

**Q.** Which outcome does the source give for `O=C(NC(=O)c1c(F)cccc1F)Nc1ccc(OC(F)(F)C(F)OC(F)(F)F)c(Cl)c1` (stereo not given) here?
**A.** The outcome was “inactive”.

**Q.** For `CNC(=O)Oc1cccc(N=CN(C)C)c1`, which outcome is on record?
**A.** The outcome was “inactive”.

**Q.** How did the outcome turn out when `COc1nn(CSP(=S)(OC)OC)c(=O)s1` was run?
**A.** Its outcome is “inactive”.

**Q.** With `CCN(CC)C(=O)SCc1ccc(Cl)cc1` as the compound, how does the outcome read?
**A.** The outcome was “inactive”.

**Q.** `ClC1C(Cl)C(Cl)C(Cl)C(Cl)C1Cl` (stereo not given) was tested. Which outcome did it give?
**A.** Its outcome is “inactive”.

**Q.** With `CCC(C)(C)C(=O)OC1=C(c2ccc(Cl)cc2Cl)C(=O)OC12CCCCC2` as the compound, how does the outcome read?
**A.** The outcome was “inactive”.

**Q.** For `O=C(O)COc1ccc(Cl)cc1Cl`, which outcome is on record?
**A.** Its outcome is “inactive”.

**Q.** How did the outcome turn out when `O=[N+]([O-])c1c(Cl)c(Cl)c(Cl)c(Cl)c1Cl` was run?
**A.** Its outcome is “inactive”.

**Q.** How did the outcome turn out when `CCS(=O)(=O)c1cccnc1S(=O)(=O)NC(=O)Nc1nc(OC)cc(OC)n1` was run?
**A.** The outcome was “inactive”.

**Q.** `Clc1ccccc1-c1nnc(-c2ccccc2Cl)nn1` was tested. Which outcome did it give?
**A.** Its outcome is “inactive”.

**Q.** With `Cc1[nH]c(=O)n(C(C)(C)C)c(=O)c1Cl` as the compound, how does the outcome read?
**A.** The outcome was “inactive”.

**Q.** With `O=S1OCC2C(CO1)C1(Cl)C(Cl)=C(Cl)C2(Cl)C1(Cl)Cl` (stereo not given) as the compound, how does the outcome read?
**A.** The outcome was “inactive”.

**Q.** `O=C(Nc1ccccc1)Nc1cnns1` was tested. Which outcome did it give?
**A.** Its outcome is “inactive”.

**Q.** With `Cc1cc(C)nc(NC(=O)NS(=O)(=O)c2ccccc2C(=O)OC2COC2)n1` as the compound, how does the outcome read?
**A.** Its outcome is “inactive”.

**Q.** For `CCCN(CCC)c1c([N+](=O)[O-])cc(C(F)(F)F)cc1[N+](=O)[O-]`, which outcome is on record?
**A.** The outcome was “inactive”.

**Q.** `CC(C)N(C(=O)COc1nnc(C(F)(F)F)s1)c1ccc(F)cc1` was tested. Which outcome did it give?
**A.** Its outcome is “inactive”.

**Q.** `C[C@H]1[C@H](c2ccc(Cl)cc2)SC(=O)N1C(=O)NC1CCCCC1` was tested. Which outcome did it give?
**A.** Its outcome is “inactive”.

**Q.** `COC(=O)c1ccccc1S(=O)(=O)NC(=O)N(C)c1nc(C)nc(OC)n1` was tested. Which outcome did it give?
**A.** The outcome was “inactive”.

**Q.** How did the outcome turn out when `CCC(C)(NC(=O)c1cc(Cl)c(C)c(Cl)c1)C(=O)CCl` (stereo not given) was run?
**A.** Its outcome is “inactive”.

**Q.** How did the outcome turn out when `Oc1ccc(Cl)cc1Cc1ccccc1` was run?
**A.** Its outcome is “inactive”.

**Q.** Which outcome does the source give for `CC(C)(C)C(O)C(Oc1ccc(Cl)cc1)n1cncn1` (stereo not given) here?
**A.** The outcome was “inactive”.

**Q.** Which outcome does the source give for `CCCN(CCOc1c(Cl)cc(Cl)cc1Cl)C(=O)n1ccnc1` here?
**A.** The outcome was “inactive”.

**Q.** With `CC1(C)C(C=C(Cl)Cl)C1C(=O)OC(C#N)c1ccc(F)c(Oc2ccccc2)c1` (stereo not given) as the compound, how does the outcome read?
**A.** Its outcome is “inactive”.

**Q.** How did the outcome turn out when `O=[N+]([O-])/N=C1\NCCN1Cc1ccc(Cl)nc1` was run?
**A.** Its outcome is “inactive”.

**Q.** `CCOCN(C(=O)CCl)c1c(C)cccc1CC` was tested. Which outcome did it give?
**A.** Its outcome is “inactive”.

**Q.** With `CNC(=O)CSP(=S)(OC)OC` as the compound, how does the outcome read?
**A.** Its outcome is “inactive”.

**Q.** `N#CN` was tested. Which outcome did it give?
**A.** Its outcome is “inactive”.

**Q.** With `O=S(=O)(O)C(F)(F)C(F)(F)C(F)(F)C(F)(F)C(F)(F)C(F)(F)C(F)(F)C(F)(F)F` as the compound, how does the outcome read?
**A.** Its outcome is “inactive”.

**Q.** How did the outcome turn out when `CCOC1Oc2ccc(OS(C)(=O)=O)cc2C1(C)C` (stereo not given) was run?
**A.** The outcome was “inactive”.

**Q.** With `CN1CSC(=S)N(C)C1` as the compound, how does the outcome read?
**A.** Its outcome is “inactive”.

**Q.** `CCOc1nc(NC)nc(NC(=O)NS(=O)(=O)c2ccccc2C(=O)OC)n1` was tested. Which outcome did it give?
**A.** Its outcome is “inactive”.
